Measured values reported in PubChem BioAssay.
Potency and affinity values are given separately. Calls of active or inactive are those of the source. A call without a number means that no potency is given here. The rule behind the calls is not given here.

target: Melanocortin receptor 4 (Homo sapiens) (UniProt P32245); assay: blockade of melanocortin 4 receptor signaling – cell-based, plate reader, cherry pick, counter-screen for LGR2 antagonist project, dose response (AID 743444); details: MC4R-expressing cells, antagonist mode; series mostly up to 35 µM

Compound | outcome
Cc1ccc(CNS(=O)(=O)c2ccc3c(c2)CCN3C(=O)CCCC(=O)O)cc1 | inactive
Cc1noc2ncnc(Sc3ccc(Br)cc3)c12 | inactive
Cc1ccc(S(=O)(=O)N2CCCc3nc(-c4ccc(F)cc4)ccc32)cc1 | inactive
